The values below come from PubChem BioAssay.

The source made the active and inactive calls.

The test system of assay [1] is Human papillomavirus type 1a protein E7 (residues 44-93). The assay can be described thus: HPV1a E7 fragment binders on microarrays, primary screen, biochemical, small-molecule microarray, residues 44-93, 635 nm fluorescence (AID 1108).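 Also: E7 fragment applied at 1 µg/mL in TBST for 1 h at 4 C; score combines spot fluorescence with its signal to noise ratio.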 Particulars: small-molecule microarray binding, fluorescence 635 nm; higher = more signal.
Assay [2] is described as follows: modulators of HCV replicon luciferase signal, primary screen, HCV replication inhibitor project, Huh7 cells, luciferase reporter (AID 1109).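 Also: huh7 hepatoma cells harbouring a luciferase neomycin HCV replicon reporter; luciferase luminescence as measure of HCV replicon replication; test concentration not given here.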 Particulars: 48 h, higher = more signal. (A replicon is a self-replicating genome or part of one, used to study replication in cells.)
The target of assay [3] is Left-right determination factor 2 (Homo sapiens) (UniProt O00292). The assay can be described thus: LEFTY2 binders on small-molecule microarrays, primary screen, biochemical, small-molecule microarray, 635 nm fluorescence scan (AID 1110). Particulars: LEFTY2 binding, higher = more signal.
In assay [4] the target is Calmodulin-1 (Homo sapiens) (UniProt P0DP23). The assay can be described thus: CALM1 binders on microarrays, EGTA buffer, profiling panel, biochemical, small-molecule microarray, Cy5-labelled CALM1 (AID 1111).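 Also: labelled calmodulin applied in Tris saline Tween buffer holding calcium plus EGTA and DTT.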 Conditions: Cy5-CALM1 binding fluorescence, higher = more signal.
The target is the same in assay [5]. The assay can be described thus: calcium-bound CALM1 binders on microarrays, profiling panel, artefact control for SMM control-protein annotation, biochemical, small-molecule microarray, Cy5-labelled CALM1, plus calcium (AID 1112).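 Also: score merges spot fluorescence with signal to noise from triplicate slides.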 Particulars: Cy5-CALM1 binding fluorescence, higher = more signal.
Assay [6] can be described thus: small-molecule microarray binders of probe aWnt5a, primary screen, biochemical, biotinylated probe, 635/667 nm fluorescence (AID 1113).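 Also: score merges 667 nm fluorescence intensity with signal-to-noise per printed feature.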 Particulars: higher = more signal.
The nature of assay [7]: small-molecule microarray binders of probe aShh, primary screen, biochemical, biotinylated probe, 635/667 nm fluorescence (AID 1114).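 Also: probe is biotin-labelled aShh protein from a stem cell growth factor screen; measures binding of labelled protein to compounds printed on the slide; score merges feature fluorescence at 667 nm with signal-to-noise.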 Particulars: higher = more signal.
Assay [8] can be described thus: small-molecule microarray binders of probe aNog, primary screen, biochemical, biotinylated probe, 635/667 nm fluorescence (AID 1115).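 Also: probe is biotinylated aNog protein used at 0.15 µg/mL for 1 h at 4 C; z-score combines 667 nm fluorescence of each spot with its signal to noise.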 Conditions: higher = more signal.
Assay [9] has as its target Torsin-1A-interacting protein 1 (Homo sapiens) (UniProt Q5JTV8). In words: LAP1 binders from COS7 cell lysate, primary screen, small-molecule microarray, 635/667 nm fluorescence (AID 1116). Particulars: COS7-hLAP1 lysate binding, 635 nm fluorescence, higher = more signal.
The target of assay [10] is Alpha-bungarotoxin (Bungarus multicinctus) (UniProt P60615). In words: alpha-bungarotoxin binders on microarray, profiling panel, artefact control for SMM control protein annotation, biochemical, small-molecule microarray, Alexa647 label, 635/667 nm fluorescence (AID 1117). Conditions: alpha-BTX-A647 binding fluorescence, higher = more signal.
Assay [11] has as its target Albumin (Bos taurus) (UniProt P02769). The assay can be described thus: bovine serum albumin binders on microarray, profiling panel, artefact control for SMM control protein annotation, biochemical, small-molecule microarray, Alexa647 label, 635/667 nm fluorescence (AID 1118).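 Also: score merges 667 nm emission intensity and signal-to-noise per printed compound spot.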 Particulars: BSA-A647 binding, fluorescence 635 nm, higher = more signal.
Assay [12] can be described thus: small-molecule microarray binders of probe aXIP, primary screen, biochemical, NeuroSMM set, 635/667 nm fluorescence (AID 1119).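 Also: probe is the protein aXip251-270 applied at 1 µg/mL to compound-printed slides; binding of probe to printed compounds measured as 667 nm fluorescence plus signal to noise.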 Conditions: higher = more signal, called active from +8 up or from −8 down.
Assay [13] can be described thus: small-molecule binders of probe aNOTCH3, primary screen, biochemical, small-molecule microarray, 635/667 nm fluorescence (AID 1120).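 Also: probe is a biotin-tagged antibody raised against NOTCH3 rather than NOTCH3 protein; score merges spot fluorescence near 667 nm with spot signal to noise.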 Particulars: higher = more signal.
Assay [14] is described as follows: small-molecule binders of probe aNOTCH2, primary screen, biochemical, small-molecule microarray, 635/667 nm fluorescence (AID 1121).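 Also: score merges feature fluorescence read at 667 nm with its signal to noise.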 Conditions: higher = more signal.
The target of assay [15] is Carbonic anhydrase 2 (Homo sapiens) (UniProt P00918). The assay can be described thus: CAII small-molecule binders, profiling panel, biochemical, small-molecule microarray, Alexa647-labelled CAII (AID 1122). Particulars: CAII-A647 binding fluorescence, higher = more signal.
A short description of assay [16]: COS7 lysate on small-molecule microarray, probe aHis, 635 nm (AID 1123).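 Also: z-score combines 667nm fluorescence intensity with signal-to-noise per printed compound spot.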 Particulars: COS7 cell lysate, fluorescence, higher = more signal.
A short description of assay [17]: compound binding in COS7 lysate, probe aLAP1, primary screen, cell lysate, small-molecule microarray (AID 1124).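 Also: lysate comes from COS7 cells expressing LAP1 and is applied at 0.3 µg/mL; score merges spot fluorescence near 667 nm with signal-to-noise over triplicate slides.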 Particulars: probe aLAP1, fluorescence, higher = more signal.
Assay [18] concerns Sam68 (KHDRBS1). The assay can be described thus: Sam68 small-molecule binders, primary screen, biochemical, small-molecule microarray, 635 nm fluorescence (AID 1125).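 Also: score merges 667 nm channel intensity with signal to noise over triplicate slides.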 Particulars: small-molecule microarray binding, higher = more signal.
For assay [19], the system named is Chordin-like protein 2 (CHRDL2). The assay can be described thus: CHRDL2 small-molecule binders, primary screen, biochemical, small-molecule microarray, 635 nm fluorescence (AID 1126).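 Also: printed compound slides probed with Chrdl2 protein at 4 µg/mL for 1 h at 4 C; score merges 667 nm emission intensity with signal to noise over three replicate slides.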 Conditions: small-molecule microarray binding, fluorescence 635 nm; higher = more signal.
Assay [20] concerns the target Concanavalin-A (Canavalia ensiformis) (UniProt P02866). The assay can be described thus: ConA small-molecule binders, primary screen, artefact control for SMM control protein annotation, biochemical, small-molecule microarray, Alexa647 label, 635 nm (AID 1127).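 Also: z combines 667 nm emission intensity with signal-to-noise across three replicate slides.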 Particulars: ConA-A647 binding fluorescence, higher = more signal.

Sequence of Albumin (Bos taurus) (P02769 whole entry, looked up): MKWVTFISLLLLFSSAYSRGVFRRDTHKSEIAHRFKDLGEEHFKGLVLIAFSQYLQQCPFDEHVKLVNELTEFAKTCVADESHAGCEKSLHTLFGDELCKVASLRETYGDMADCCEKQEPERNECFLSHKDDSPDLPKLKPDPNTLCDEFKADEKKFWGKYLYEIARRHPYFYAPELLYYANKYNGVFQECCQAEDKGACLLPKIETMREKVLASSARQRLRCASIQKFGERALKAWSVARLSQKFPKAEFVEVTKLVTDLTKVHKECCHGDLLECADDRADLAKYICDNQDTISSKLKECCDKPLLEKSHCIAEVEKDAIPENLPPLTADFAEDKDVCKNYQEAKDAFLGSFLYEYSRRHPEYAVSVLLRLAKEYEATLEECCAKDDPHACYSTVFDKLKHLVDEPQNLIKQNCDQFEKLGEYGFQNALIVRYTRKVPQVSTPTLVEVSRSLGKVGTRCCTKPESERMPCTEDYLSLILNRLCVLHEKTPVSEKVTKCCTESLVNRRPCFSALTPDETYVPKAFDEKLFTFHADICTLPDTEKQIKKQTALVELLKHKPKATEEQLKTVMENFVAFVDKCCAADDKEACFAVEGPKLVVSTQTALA
Sequence of Torsin-1A-interacting protein 1 (Homo sapiens) (Q5JTV8 whole entry, looked up): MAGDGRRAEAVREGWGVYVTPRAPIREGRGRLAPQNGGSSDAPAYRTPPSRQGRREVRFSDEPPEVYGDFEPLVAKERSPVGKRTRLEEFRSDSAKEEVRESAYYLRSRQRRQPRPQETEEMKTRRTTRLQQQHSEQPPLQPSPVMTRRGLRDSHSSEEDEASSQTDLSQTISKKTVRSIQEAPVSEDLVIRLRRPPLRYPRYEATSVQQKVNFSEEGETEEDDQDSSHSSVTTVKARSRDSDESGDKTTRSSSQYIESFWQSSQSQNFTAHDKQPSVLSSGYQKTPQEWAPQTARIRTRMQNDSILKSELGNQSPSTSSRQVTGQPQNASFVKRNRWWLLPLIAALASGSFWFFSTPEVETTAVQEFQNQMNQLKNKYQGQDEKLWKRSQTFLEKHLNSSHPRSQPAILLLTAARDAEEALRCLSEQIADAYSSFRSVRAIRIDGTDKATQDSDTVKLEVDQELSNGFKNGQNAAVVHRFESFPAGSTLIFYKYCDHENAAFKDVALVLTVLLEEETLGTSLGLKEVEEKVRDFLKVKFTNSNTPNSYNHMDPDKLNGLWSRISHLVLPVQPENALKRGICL
Sequence of Alpha-bungarotoxin (Bungarus multicinctus) (P60615 whole entry, looked up): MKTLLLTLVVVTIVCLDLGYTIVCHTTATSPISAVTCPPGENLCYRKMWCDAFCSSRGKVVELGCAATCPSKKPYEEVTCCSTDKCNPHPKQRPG
Sequence of Left-right determination factor 2 (Homo sapiens) (O00292 whole entry, looked up): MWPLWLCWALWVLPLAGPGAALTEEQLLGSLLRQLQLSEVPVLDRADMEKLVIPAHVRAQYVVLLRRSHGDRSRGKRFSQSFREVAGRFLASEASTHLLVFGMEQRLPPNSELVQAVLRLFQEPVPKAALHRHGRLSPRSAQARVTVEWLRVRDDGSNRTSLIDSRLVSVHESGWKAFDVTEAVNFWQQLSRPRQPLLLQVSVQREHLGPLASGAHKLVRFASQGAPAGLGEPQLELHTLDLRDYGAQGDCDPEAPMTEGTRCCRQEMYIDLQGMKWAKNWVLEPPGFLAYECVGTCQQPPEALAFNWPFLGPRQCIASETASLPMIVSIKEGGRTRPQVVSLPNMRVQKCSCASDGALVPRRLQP
Sequence of Concanavalin-A (Canavalia ensiformis) (P02866 whole entry, looked up): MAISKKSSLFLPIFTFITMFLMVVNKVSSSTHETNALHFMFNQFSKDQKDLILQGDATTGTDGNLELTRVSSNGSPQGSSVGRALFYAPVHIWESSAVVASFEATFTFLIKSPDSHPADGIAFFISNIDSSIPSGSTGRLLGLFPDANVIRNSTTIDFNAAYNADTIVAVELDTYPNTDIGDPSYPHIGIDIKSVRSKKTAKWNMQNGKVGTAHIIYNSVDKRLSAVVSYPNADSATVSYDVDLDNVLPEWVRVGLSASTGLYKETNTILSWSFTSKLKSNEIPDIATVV

For the compound `CCN(CC)c1ccc(N2CC=CC34O[C@@H]5C=CCOC(=O)[C@@H]5[C@H]3C(=O)N(CCCCCO)[C@@H]4C2=O)cc1` (stereo not given in full), the composite z-score in assay [1] is 0.221; in assay [3], -0.938; in assay [4] it was -0.385; in [5], -0.0559; in [6], 0.195; in assay [7], 0.147. Also, the composite z-score was 0.277 in assay [8]; 0.975 in assay [9]; -1.28 in [10]; 0.347 in [11]; -0.193 in assay [13]; -0.146 in [14]. For the same compound, the composite z-score in assay [15] is 0.861; in assay [16], 1.17; in [17] it was 1.04; in assay [18], -0.0514; in [19], -1; in assay [20], -1.47. Moreover, the z-score in [2] was -0.323. Further, the composite Z-score in assay [12] was 1.21 (inactive).
For `CC(C)C(=C=CC[C@H](O)c1ccccc1OCCO)CCO`, the composite z-score in [1] was 1.31; in [3], -0.378; in assay [4], -0.274; in assay [5], 0.0647; in assay [6], -0.0643; in [7] it was 0.0639. The composite z-score in assay [8] was -0.0546; in assay [9], 1.02; in assay [10], 1.92; in assay [11] it was -0.415; in assay [13] it was -0.0947; in [14] it was -0.045. In addition, the composite z-score was 0.707 in [15]; 0.989 in assay [16]; 0.342 in [17]; 0.829 in [18]; -0.332 in [19]; -0.284 in [20]. In addition, the z-score in assay [2] is -1.32. Besides, the composite Z-score in assay [12] was -0.172 (inactive).
For `COc1ccc([Si](C)(C)[C@@H]2[C@@H](CCO)O[C@]3(C(=O)N(Cc4cccc(N5CCCCC5=O)c4)c4ccccc43)[C@H]2C)cc1`, the composite z-score in assay [1] was 1.34; in [3], 0.34; in assay [4], 1.08; in [5], 0.415; in assay [6], -0.0165; in assay [7], -0.0626. The composite z-score in assay [8] was 0; in assay [9] it was 0.702; in assay [10], 0.836; in assay [11] it was 0.532; in assay [13] it was 0.134; in assay [14] it was -0.123. For the same compound, the composite z-score in [15] is 0.361; in assay [16], 1.06; in assay [17], 0.0492; in [18] it was 1.29; in assay [19], 0.128; in assay [20], 0.961. Also, in [2], the z-score was -5.14. Further, the composite Z-score in [12] is 0.6 (inactive).
In the case of `C=CCCN(CC#C[C@H]1Oc2ccccc2S(=O)(=O)N2CCC[C@@H]12)S(=O)(=O)c1ccc(C)cc1`, the composite z-score in [1] is 0.328; in [3], 0.148; in assay [4] it was -0.498; in assay [5], -0.863; in assay [6] it was -0.0125; in assay [7], 0.0048. Also, the composite z-score in [8] is -0.183; in [9] it was 0.631; in assay [10], -0.189; in [11], 0.0985; in assay [13], 0.0311; in assay [14] it was -0.102. Moreover, the composite z-score in [15] was 0.208; in assay [16], 0.273; in assay [17], 0.758; in assay [18], 0.215; in [19] it was 0.607; in assay [20], -0.464. Besides, the z-score in assay [2] is -1.92. The composite Z-score in [12] was 0.671 (inactive).
As for `CN1C(=O)C2C=CC(C(O)C(c3ccccc3)c3ccccc3)N(Nc3ccccc3)C2C1=O` (stereo not given), the composite z-score in [1] is 1.42; in [3] it was -0.0076; in [4] it was 1.29; in [5], 0.567; in assay [6], 0.137; in [7], 0.216. In addition, the composite z-score in [8] is 0.713; in assay [9] it was 0.597; in [10] it was 1.34; in [11] it was 0.959; in assay [13] it was 0.466; in assay [14] it was 0.0018. Also, the composite z-score was 0.453 in [15]; 2.72 in assay [16]; -0.167 in assay [17]; 1.31 in assay [18]; 0.106 in [19]; 1.16 in assay [20]. In addition, in assay [2], the z-score is -1.13. Moreover, the composite Z-score in assay [12] is 0.462 (inactive).
`CC(C)C[C@@H]1NC(=O)[C@@H]2C[C@H](C(=O)NCCCCN(C)C)[C@H](c3ccc(O)cc3)N2C1=O`: the composite z-score in assay [1] is -0.256; in [3], -1.58; in [4], -0.685; in assay [5] it was 0.33; in assay [6], -0.0977; in [7], -0.0553. For the same compound, the composite z-score was -0.0791 in [8]; 0.864 in [9]; -0.318 in [10]; -0.0836 in assay [11]; -0.236 in assay [13]; -0.124 in assay [14]. Further, the composite z-score in [15] is 0.335; in assay [16] it was 0.732; in assay [17], 0.148; in assay [18], 0.225; in assay [19], -0.631; in [20], -0.0663. Besides, the z-score in assay [2] is -0.556. In assay [12], the composite Z-score is 0.0699 (inactive).
